# In all, about 48,000 compounds went through this assay and about 13,000 (27%) showed an effect of 50% or more. This is one part of the list.
# System: Wolbachia pipientis
# Test: Anti-Wolbachia Cell-Based Screen
# Assay type: functional
# Parameters: scale not given: in the data most compounds retested in dose-response had high values
# Conditions: 5 µM
row,Compound,Percent Effect [%]
1,CN(C)c1nc2c(c(NCc3nnc4n3CCCCC4)n1)CCNC2,114.9
2,FC(F)(F)c1cc(N2CCc3ncnc(NC4CC4)c3CC2)ncn1,-22.18
3,CC(C)C[C@H](Nc1nc(C2CCCC2)nc2c1cnn2C)C(N)=O,1.529
4,O=C(O)C(F)(F)F.O=C(O)C(F)(F)F.O=C1CC(c2ccncc2)C2(CCN(CC3CC3)CC2)N1 (centres undefined),90.78
5,CO[C@H]1C[C@@H](O)C12CCN(Cc1nc(C(F)(F)F)no1)CC2,107.1
6,COCc1cnc2n1CCN(C(=O)c1oc3ccccc3c1C)C2C (centres undefined),-7.418
7,CCNC(=O)CS(=O)(=O)NC1CCC(C)CC1 (centres undefined),91.13
8,Cn1cnc2c1CCN(CCS(=O)(=O)c1ccccc1)C2,2.795
9,CCn1c(CNC(=O)c2ccc(N(C)C)nc2)nc2ccccc21,8.635
10,NC(=O)Cn1ccnc1C1CCCN(Cc2ccccc2OC(F)F)C1 (centres undefined),-1.119
11,CCc1noc(C)c1C(=O)N1CCC(c2[nH]ncc2S(C)(=O)=O)C1 (centres undefined),111.9
12,Cn1cnc2c1CCN(CCCOc1ccc(S(C)(=O)=O)cc1)C2,-0.429
13,CC(=O)N1CCCN(CCCSc2ccccc2Cl)CC1,-4.168
14,Cc1cnc(NCC(C)(C)N2CCOCC2)nc1,-8.824
15,O=C(C1CCCC1)N1CCN(Cc2ccncc2)[C@@H]2CS(=O)(=O)C[C@@H]21,-3.8
16,CC1(C)Cc2c(cnn2-c2ccccc2)C(NC2CCSCC2)C1 (centres undefined),2.86
17,CN1C(=O)CO[C@H]2CN(C(=O)Nc3ccc(F)cc3)C[C@H]21,-3.92
18,Cc1csc2ncc(-c3ccnc(N4CCCC4)n3)c(=O)n12,95.07
19,COc1ccc(CN2CCCC(n3cccn3)C2)c(Cl)c1OC (centres undefined),1.14
20,c1ccc(Cc2noc(CN3CCCC3C3CCCCC3)n2)cc1 (centres undefined),35.45
21,CN(CCOc1cccc(Cl)c1)Cc1nnc(C(C)(C)C)o1,-19.16
22,CC(=O)Nc1nc(CN2CCn3c(C)nnc3C2)cs1,106.6
23,NC(=O)C1CN(C(=O)Nc2ccccc2Oc2ccccc2Cl)CCO1 (centres undefined),94.62
24,O=C(COCc1ccccc1)N1CCC(OCc2cccnc2)CC1,-1.111
25,COCC(=O)Nc1ccc2c(c1)C1(CCOCC1)CN2CCF.O=C(O)C(F)(F)F,107

row,Compound,Percent Effect [%]
1,COc1cccc(C(=O)NC(c2ccccn2)[C@H]2CC[C@H](CN)CC2)c1 (some centres undefined),98.61
2,CC(C)[C@H]1COC(=O)N1CC(=O)N(C)CCCn1cccn1,-1.545
3,CCCc1cc(=O)n(CC(=O)NCCOC)c(-n2nc(C)cc2C)n1,110
4,Cc1cc(C)c(CNC(=O)NCC(c2ccccc2)N(C)C)c(=O)[nH]1 (centres undefined),1.646
5,O=C1Nc2ccccc2CN(CC2CCCC2)C12CCNC2 (centres undefined),101.1
6,CC(NC(=O)CN(C)S(C)(=O)=O)c1ccc(F)cc1 (centres undefined),-21.23
7,Cc1cc(=O)[nH]c(-c2cccc(CN3CCCN4CCCC4C3)c2)n1 (centres undefined),-8.166
8,Cc1nc(-c2ccc(C(=O)O)cc2)cc(C2CCCN(C(C)C)C2)n1 (centres undefined),96.58
9,COc1ccc(CNC[C@H]2COCc3nc4cccnc4n32)cc1,-4.105
10,CCCn1ncc(-c2nc3c(cnn3CC)[nH]2)c1C,-25.23
11,CCOC(=O)c1coc(N2CCC(C(C)N3CCCC3)CC2)n1 (centres undefined),0
12,O=C(NC1CC1)[C@@H]1CCO[C@@H]2CCN(C3CCOCC3)C[C@H]21.O=C(O)C(F)(F)F,-6.605
13,Cc1cc(C)n(CC(=O)N2CCC(NS(C)(=O)=O)CC2)n1,-12.4
14,COCCN(C/C=C/c1ccccc1)Cc1[nH]cnc1C,0.6053
15,O=C(c1ccc(Br)o1)N1CCCC(n2cncn2)C1 (centres undefined),3.935
16,COc1cccc(OC)c1-c1ccnc2cc(CC(=O)NC(C)C)nn12,87.37
17,O=C(O)C(F)(F)F.c1cnc(N2CCO[C@H]3[C@H](OCC4CC4)CC[C@@H]32)nc1,118.2
18,O=C(Cc1cccs1)N1C[C@@H]2COC[C@]2(COc2cccnc2)C1,7.396
19,CS(=O)(=O)c1nccn1Cc1ccncc1,-5.065
20,CC(C)CC(NC(=O)C1=CCCC1)C(=O)N1CCC(CO)CC1 (centres undefined),0.4021
21,CC(C)NCc1cc2n(n1)CCN(C1CCCCC1)C2,-9.171
22,N#CCCCS(=O)(=O)NC1(c2cccc(Br)c2)CC1,115.6
23,CCc1cn[nH]c1C1CCN(C(=O)c2cc(C#N)c(=O)[nH]c2C)CC1,0.2267
24,COc1ccnc(CN(C)C(=O)CSc2nnc(N)s2)c1,0.9714
25,O=C(NCC(=O)N1CCCCC1)c1ccc(Cl)cc1I,-12.84

row,Compound,Percent Effect [%]
1,CN1CCC2(CCN(CC3CCOCC3)CC2)C1=O.O=C(O)C(F)(F)F,-1.769
2,Cn1ncnc1-c1ccnc(NCCCc2ccncc2)n1,-3.782
3,CC(=O)N1CCC2(CC1)[C@@H]1CN(Cc3cccnc3)C[C@@H]1C(=O)N2C,-30.73
4,Cc1cc(Oc2ccccc2)nc(C2CCN(CCO)CC2)n1,153.9
5,COc1ccc([C@@H]2C[C@H](NC(C)=O)C[C@H](CCc3ccccc3)O2)cn1,7.698
6,FC(F)(F)c1nc(NC2CCCC2)c2ccccc2n1,1.763
7,COCCOC1CCN(C(C(=O)O)c2ccc3c(c2)OCO3)CC1 (centres undefined),111.3
8,Cc1noc(C)c1CCCNC(=O)Nc1ccc2c(c1)COC2,12.5
9,CC(C)Oc1ccc(-c2csc(Cn3ccc(=O)[nH]c3=O)n2)cc1,-3.236
10,c1ccc2sc(N3CCCC4(CCOC4)C3)nc2c1 (centres undefined),-24.88
11,Cc1sc(Br)cc1S(=O)(=O)NCc1ccccn1,-26.2
12,CCN(Cc1ccc2cccc(O)c2n1)CC1CCCO1 (centres undefined),12.41
13,O=C(O)c1ccnc(-c2ccnc(COc3ccccc3Cl)n2)c1,-33.61
14,Cc1ccc(C(=O)N2CCn3cc(CN(C)Cc4ccco4)nc3C2)o1.O=C(O)C(F)(F)F,-7.52
15,O=C1NCCCCC1NC(=O)N1CCCc2cc(F)ccc21 (centres undefined),-6.196
16,CN(C)C(=O)NCc1ncn2c1CN(Cc1ccco1)CCC2.O=C(O)C(F)(F)F,-2.342
17,CNC(=O)CN(C)c1cncc(OCC(C)C)n1,-2.547
18,O=C(O)C(F)(F)F.O=S(=O)(c1ccccc1)N1CCC2(CCCN2Cc2cccc(Cl)c2)C1 (centres undefined),-34.27
19,COCC(NC(=O)c1ccoc1)c1ccc(C)o1 (centres undefined),-2.661
20,Cc1nnc(CNC(C)c2cc(C)c(F)c(C)c2)s1 (centres undefined),61.57
21,CC(C)OCCN1CCC(Nc2ncccn2)CC1,110.1
22,COCc1cccc(CNc2cnn(C(C)(C)C)c(=O)c2Cl)c1,-38.78
23,CC(C)=CCN1C[C@H]2CC[C@@H]1CN(Cc1coc(C)n1)C2,-7.778
24,COC(=O)c1sc(C(F)(F)F)cc1OC,102.8
25,Cn1nc(COc2cccnc2)c2c1CCN(CC1CC1)C2.O=C(O)C(F)(F)F.O=C(O)C(F)(F)F,110.2281

row,Compound,Percent Effect [%]
1,COCCOc1ncccc1-c1noc([C@@H]2CCCN2C2CCC2)n1,-10.03
2,CC(C)c1nc(O)c2nnn(C[C@H]3CCCN(Cc4ccsc4)C3)c2n1,131.3
3,CCc1nnnn1Cc1csc(N(C)C(C)=O)n1,97.38
4,CN(C(=O)CN1CCCc2cc(F)cc(F)c21)c1ccccc1,-11.45
5,Cc1nccn1-c1ccc(C(C)NCCc2ccccn2)cc1 (centres undefined),8.244
6,CCCN(Cc1nccn1C)C(=O)c1cc(C)nc(C)n1,-2.808
7,CSc1ncccc1C(=O)N1C[C@H]2CC[C@@H]1CN(C(C)=O)C2,3.365
8,Cc1sc2nc(C(F)(F)F)nc(N3CCC(NS(C)(=O)=O)CC3)c2c1C,11.4
9,COCCCNC(=O)Nc1ccc(F)c(C(N)=O)c1,133.6
10,Cn1cc(CN2CCCC(c3nc(O)cc(-c4cccs4)n3)C2)cn1 (centres undefined),121.4
11,CCCN1CCCC1c1nc(Cc2ccc(F)cc2)no1 (centres undefined),-11.63
12,Cc1nnsc1C(=O)N1CCN(CC2CC2)[C@@H]2CS(=O)(=O)C[C@@H]21,2.438
13,CCS(=O)(=O)N1CCOC2(CCCN(c3ncc(F)cn3)C2)C1 (centres undefined),-5.745
14,O=C(O)CCC(=O)N1CCC(c2noc3cc(F)ccc23)CC1,117.2
15,CCC(=O)Nc1ccc2c(c1)C1(CCOCC1)CN2CCF.O=C(O)C(F)(F)F,102.7
16,O=C(C1CCCN(Cc2cccc(F)c2)C1)N1CCc2sccc2C1 (centres undefined),1.206
17,CCc1c(C)nn(CC(=O)NC(C)c2n[nH]c(C)n2)c1C (centres undefined),2.562
18,O=C(Cn1nc2c(cc1=O)CCCC2)N[C@@H](C(=O)O)c1ccccc1,11.26
19,COc1cc(C2(C(=O)N3CCN(CC(C)(C)O)CC3)CC2)ccc1C,-9.844
20,Cc1ncsc1CN1CC[C@H]2OCC[C@@]2(C(=O)NCC2CC2)C1,4.364
21,Cc1nc(COc2cccc(C#N)c2)no1,2.018
22,COCCOc1ccc(S(=O)(=O)Nc2cccc(O)c2F)cc1C,-10.79
23,O=S(=O)(NCCCn1ccc2ccccc21)N1CCCCC1,-18.64
24,CSCC(C)(O)CNC(=O)c1ccc(F)cc1Br (centres undefined),-10.01

# — ChEMBL document CHEMBL3988442, “University of Dundee, Small-Polar-MMV Screening Library” (2021)
